Source: PubChem (several laboratories)
HIF-2a block: HIF-2a reporter inhibitors, primary screen, luminescence, 786-0 RCC cells; 786-0 RCC cells HIF-2a reporter, luciferase luminescence, overnight; inhibition, % at 18.8 µM; 360,000 compounds, 0.72% hits; AID 624352, 2012;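 active = inhibition of the luminescence signal of 40% or more relative to plate controls, in a single-dose primary screen at 18.75 µM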
KKLEB cytotox: cytotoxicity in KKLEB CF airway cells, primary screen, cytotoxicity control for CF NF-kB inhibitor project, cell-based, uHTS, fluorescence assay plates | 360,000 compounds, 0.36% hits | activity change (cytotoxicity), % at 5 µM | KKLEB CF airway cells viability, ATPlite luminescence, overnight; active compounds read low; cells stimulated with P. aeruginosa culture filtrate;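 active = corrected activity change at or below -50% at 5 µM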
Shn3 inh set2: reduction of Shn3 3'UTR firefly luciferase signal, primary screen, Schnurri-3 inhibitor project, cell-based, Clone20 osteoblasts, set 2; Clone20 osteoblast Shn3 3'UTR firefly luciferase, 24 h; inhibition, % at 12.5 µM; 360,000 compounds, 0.52% hits; AID 588674, 2011;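 active = mean inhibition of at least 75% with every replicate also reaching 75%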;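 note: 0% = median of neutral control wells and 100% = pilot-screen positive control compound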
MITF TRPM1 inh: inhibitors of MITF-dependent TRPM1 promoter reporter, primary screen, cell-based, SK-MEL-5, single point, luciferase. SK-MEL-5 TRPM1 promoter luciferase, 24 h. inhibition, % at 12.5 µM. 330,000 compounds, 0.83% hits;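 active = mean inhibition across replicates of 60% or more, whatever share of single replicates reaches that level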
Peg3 prom inh-1: Peg3 promoter-driven luciferase inhibitors, primary screen, cell-based, HeLa, luciferase luminescence | inhibition, % at 20 µM | 360,000 compounds, 1.7% hits | HeLa PEG-Prom luciferase reporter, overnight | AID 588405, 2011;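 active = inhibition of at least 50% at 20 µM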
CF NFkB block: inhibitors of PAF-induced NF-kB signaling, primary screen, cell-based, GFP fluorescence, uHTS. 360,000 compounds, 0.86% hits. KKLEB NF-kB-GFP reporter, GFP fluorescence overnight. inhibition, % at 5 µM;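 active = at least 50% inhibition at 5 µM, scaled per plate between neutral and stimulator controls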;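 note: PAF is a Pseudomonas aeruginosa culture filtrate used as stimulus; plate controls were PAF-stimulated DMSO wells for no effect and unstimulated DMSO wells for full effect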
Peg3 prom inh-2: Peg3 promoter reporter inhibitors, retest, confirmation, cell-based, HeLa, luciferase reporter, single concentration; shares compounds with Peg3 prom inh-1; HeLa PEG-Prom luciferase reporter, luminescence, overnight; 1,300 compounds, 84% hits; inhibition, % at 20 µM; AID 602417, 2012;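 active = at 20 µM dose, 40% or more inhibition averaged across four replicates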
An asterisk follows results filed as active; · = not tested or not shown. Most compounds without a hit are left out; they make up all but 2.8% or so of the library.

SMILES	HIF-2a block	KKLEB cytotox	Shn3 inh set2	MITF TRPM1 inh	Peg3 prom inh-1	CF NFkB block	Peg3 prom inh-2
O=Cc1cn(Cc2ccc([N+](=O)[O-])cc2)c2ccccc12	-4	-5	15	7	91*	-8	80*
O=C1NC(=S)N(c2ccccc2F)C(=O)/C1=C\c1cccs1	84*	4	37	-2	102*	12	83*
COC(=O)C1=C(c2c(C)noc2C)C[C@@H]2CC[C@H]1N2C(=O)NCCOc1ccc(OC)cc1	7	3	-1	-8	3	-16	·
CN1CCc2cc3c(c4c2C1Cc1ccccc1-4)OCO3 (stereo not drawn)	39	7	16	12	71*	-172	27
CN1CCN(Cc2nc3ccccc3n2C)CC1	6	17	2	6	4	-5	·
Cn1cccc1C1CCCN1CC(=O)Nc1ccc(C#N)c(Cl)c1 (stereo not drawn)	-16	2	-32	1	3	-29	·
C#CCCC[C@@H]1OC(=O)CNC(=O)C([C@@H](C)CC)NC(=O)[C@@H]2CCCN2C(=O)C([C@@H](C)CC)OC(=O)[C@H](Cc2ccccc2)N(C)C(=O)[C@H](C(C)C)NC(=O)C1(C)C (stereo partly drawn)	-29	-7	16	·	5	-19	·
COC(COC(N)=O)C1=C(N2CC2)C(=O)C(C)=C(N2CC2)C1=O (stereo not drawn)	-5	-37	70	-3	98*	89*	97*
CCN(CC)c1ccc(/C=C/[N+](=O)[O-])cc1	-3	-14	16	16	7	-11	·
COc1cccc2c1C(=O)c1c(O)c3c(c(O)c1C2=O)CC(O)(C(C)=NO)CC3OC1CC(N)C(O)C(C)O1 (stereo not drawn)	-11	-12	36	70*	99*	-254	99*
O=C(CSC1c2ccccc2-c2ccccc21)N/N=C/c1ccccc1O	7	-9	70	43	55*	-17	64*
O=C1Nc2ccccc2Oc2ccccc21	-3	-4	-32	·	8	10	·
CC(O)C1C=CC=CC(=O)OC2CC3OC4C5OC5(C)CCC4(COC(=O)C4OC4(C)C(O)CO1)C2(C)C31CO1 (stereo not drawn)	66*	-22	92*	70*	97*	83*	·
C=C1C2[C@H](OC(C)=O)[C@@H]3CC(=O)[C@]4(C)OC[C@@]3(C)[C@@]4(O)[C@@H](OC(C)=O)[C@H](OC(C)=O)[C@@]2(COC(=O)c2ccccc2)[C@@H](OC(C)=O)C[C@@H]1O (stereo partly drawn)	6	3	-8	11	21	-16	·
COC(=O)C1=C(c2ccc(-c3ccccc3)c(F)c2)C[C@@H]2CC[C@H]1N2C(=O)NCCOc1ccc(OC)cc1	15	-9	37	15	23	16	·
CC[n+]1c(-c2ccccc2)c2cc(N)ccc2c2ccc(N)cc21	2	0	40	·	55*	-66	87*
O=C1NC(=S)NC(=O)C1=Cc1cccc2cc3ccccc3cc12	-13	-36	99*	98*	107*	95*	100*
CCOC(=O)[C@]12Cc3cc(C)ccc3[C@H]1N(Cc1ccccc1)C(=O)c1ccccc12	17	15	7	-1	65*	-24	34
Cc1[nH]c2ccc(OC(F)(F)F)cc2c1CCNCc1cccc([N+](=O)[O-])c1	-26	-14	44	-13	82*	13	58*
COc1cc(C(=O)N/N=C/C23CC[C@@H](O)CC2(O)CC[C@@H]2[C@@H]3CCC3(C)C(C4=CC(=O)OC4)CCC23O)ccc1O (stereo partly drawn)	7	7	1	-16	7	-13	·
Cc1ccc(OCCOc2cccc(C=C3C(=O)NC(=O)NC3=O)c2)cc1	20	1	9	31	16	0	·
CCOC(=O)c1c(-n2c(C)cc(C=C3C(=O)NC(=S)NC3=O)c2C)sc2c1CCCC2	77*	5	63	64*	109*	34	62*
CCN(CC)Cc1c[nH]c2ccccc12	9	-1	0	13	-6	13	·
Cc1ccc(-c2cc(-c3ccccc3)cc(-c3ccccc3)[n+]2-c2ccccc2C(=O)O)cc1	-11	-9	-18	46	6	-16	·
COc1ccc(-n2nnnc2C(C2CC2)N2CCC(n3c(=O)[nH]c4ccccc43)CC2)cc1 (stereo not drawn)	9	-16	-30	·	58*	-3	58*
SMILES	HIF-2a block	KKLEB cytotox	Shn3 inh set2	MITF TRPM1 inh	Peg3 prom inh-1	CF NFkB block	Peg3 prom inh-2
CC(C)(O)/C=C/C(=O)[C@](C)(O)C1[C@H](O)C[C@@]2(C)C3CC=C4C(C[C@H](O)[C@@H](O)C4(C)C)[C@]3(C)C(=O)C[C@]12C (stereo partly drawn)	30	-75*	46	71*	61*	71*	·
O=C1c2cccc(N3CCNCC3)c2C2CCCCN12 (stereo not drawn)	9	13	-17	·	1	13	·
O=C1NC(=O)C(=Cc2ccc(SC3CCCCC3)o2)C(=O)N1	52*	11	4	16	40	8	·
C[n+]1c(-c2ccccc2)cc(-c2ccc(Cl)cc2)cc1-c1ccccc1	17	-1	9	44	2	-23	·
CC(=O)N[C@@H]1CC[C@@]2(O)[C@H]3Cc4ccc(O)c5c4[C@@]2(CCN3CC2CC2)[C@@H]1O5	16	4	-18	1	-4	24	·
O=C1NC(=O)N(Cc2ccc(F)cc2)C(=O)/C1=C\C=C\c1ccco1	22	-3	10	93*	62*	78*	66*
CC(=O)OC1C(=O)OCC23CCC4(C)OC4C2OC2CC(OC(=O)C=CC=CC(=O)OCCC1C)C3(C)C21CO1 (stereo not drawn)	72*	-55*	94*	83*	100*	93*	·
Cc1ccc(N2C(=O)NC(=O)/C(=C/c3ccoc3)C2=O)cc1	25	2	11	2	5	2	·
O=c1c2ccccc2nc(CSc2ncnc3nc[nH]c23)n1-c1ccc(Cl)c(Cl)c1	27	-6	20	3	60*	1	45*
COc1cc2nc(CN3CC=C(c4ccccc4)CC3)[nH]c(=O)c2cc1OC	-210	-7	-72	1	102*	69*	94*
C[C@H]1CCC/C=C/[C@@H]2C[C@H](O)C[C@H]2[C@@H](O)/C=C/C(=O)O1	39	-47	88*	89*	59*	64*	·
CCCCn1nnnc1C(CCSC)N1CCC(n2c(=O)[nH]c3ccccc32)CC1 (stereo not drawn)	-8	9	16	·	52*	-23	68*
CC(=NCc1cccnc1)c1c(O)n(-c2ccc(Cl)cc2)c(=O)[nH]c1=O	8	1	-4	1	-3	3	·
O=C(c1ccc(Cl)cc1)C1CCCN(Cc2cccc3cccnc23)C1 (stereo not drawn)	19	-2	-2	6	17	25	·
Cc1cc(Cl)ccc1C(=O)C1CCCN(C2CCSCC2)C1 (stereo not drawn)	16	-1	-3	2	4	-3	·
